From PubChem BioAssay AID1159580 (chemical genetic matrix, 2015)
Where “and” joins values, the source holds several entries; their conditions need not be identical. Equal values may be shown once. Out of some 5,500 compounds screened, about 2,000 (36%) were called active. Roughly 18% stayed inconclusive and do not appear here. No stated cut-off is given here; in the data, active means normalized growth mostly below about 0.91 (no sharp cut-off); inconclusive means no clear call, values can overlap the other calls; inactive means mostly above about 0.92. This is one part of the list.

Assay: chemical genetic growth profiling, strain panel (AID 1159580);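 further: tested at 20 µM; growth read once vehicle control cultures reached saturation at 30 °C; 1 = growth at the plate median or of vehicle wells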
Settings: S. cerevisiae deletion strains, growth OD

Measured: normalized growth

CC1(C)C(=O)C=C[C@@]2(C)C1C[C@@H](O)[C@]1(C)C2CC[C@@]2(C)[C@H](c3ccoc3)OC(=O)[C@H]3O[C@]321 (stereo partly specified)
inactive: locus YAL021C, strain ccr4, stronger effect = lower value 0.988 | locus YAL026C, strain drs2, stronger effect = lower value 0.996 | locus YAL030W, strain snc1, stronger effect = lower value 0.995 | locus YBL061C, strain skt5, stronger effect = lower value 1 | locus YBR009C, strain hhf1, stronger effect = lower value 1 | locus YBR021W, strain FUR4, stronger effect = lower value 1 | locus YBR023C, strain chs3, stronger effect = lower value 1.01 | locus YBR171W, strain sec66, stronger effect = lower value 0.998 | locus YBR229C, strain ROT2, stronger effect = lower value 0.939 | locus YBR231C, strain swc5, stronger effect = lower value 1.01 | locus YBR279W, strain paf1, stronger effect = lower value 1 | locus YCL011C, strain gbp2, stronger effect = lower value 1.01 | locus YCL016C, strain dcc1, stronger effect = lower value 1 | locus YCL029C, strain bik1, stronger effect = lower value 0.969 | locus YCL061C, strain MRC1, stronger effect = lower value 0.998 | locus YCL069W, strain vba3, stronger effect = lower value 0.998 | locus YCR088W, strain abp1, stronger effect = lower value 0.999 | locus YDL005C, strain med2, stronger effect = lower value 0.999 | locus YDL035C, strain GPR1, stronger effect = lower value 0.956 | locus YDL040C, strain nat1, stronger effect = lower value 1 | locus YDL074C, strain BRE1, stronger effect = lower value 0.958 | locus YDL101C, strain DUN1, stronger effect = lower value 0.98 | locus YDL185W, strain tfp1, stronger effect = lower value 0.954 | locus YDL192W, strain arf1, stronger effect = lower value 0.979 | locus YDR001C, strain nth1, stronger effect = lower value 0.985 | locus YDR069C, strain doa4, stronger effect = lower value 1.01 | locus YDR101C, strain arx1, stronger effect = lower value 0.97 | locus YDR137W, strain rgp1, stronger effect = lower value 0.985 | locus YDR159W, strain sac3, stronger effect = lower value 1.01 | locus YDR162C, strain NBP2, stronger effect = lower value 0.949 | locus YDR195W, strain ref2 0.986 | locus YDR297W, strain sur2, stronger effect = lower value 1 | locus YDR318W, strain mcm21, stronger effect = lower value 0.972 | locus YDR334W, strain swr1, stronger effect = lower value 0.995 | locus YDR335W, strain msn5, stronger effect = lower value 0.996 | locus YDR388W, stronger effect = lower value 0.996 | locus YDR392W, strain spt3, stronger effect = lower value 1.01 | locus YDR502C, strain sam2, stronger effect = lower value 1 | locus YEL003W, strain gim4, stronger effect = lower value 1 | locus YEL037C, strain rad23, stronger effect = lower value 0.995 | locus YEL061C, strain CIN8 (second series), stronger effect = lower value 0.994 | locus YER015W, strain faa2, stronger effect = lower value 0.99 | locus YER016W, strain bim1, stronger effect = lower value 1 | locus YER110C, stronger effect = lower value 0.968 | locus YER111C, strain swi4, stronger effect = lower value 1 | locus YER155C, strain BEM2 (second series), stronger effect = lower value 1 | locus YER155C, strain BEM2, stronger effect = lower value 1.01 | locus YER167W, strain BCK2, stronger effect = lower value 0.973 | locus YFR010W, strain ubp6, stronger effect = lower value 0.984 | locus YGL078C, strain dbp3, stronger effect = lower value 0.992 | locus YGL086W, strain mad1, stronger effect = lower value 0.988 | locus YGL167C, strain pmr1, stronger effect = lower value 1.01 | locus YGL173C, strain kem1, stronger effect = lower value 1.01 | locus YGL227W, strain vid30, stronger effect = lower value 1.01 | locus YGL240W, strain doc1, stronger effect = lower value 1.01 | locus YGL248W, strain PDE1, stronger effect = lower value 0.961 | locus YGL253W, strain hxk2, stronger effect = lower value 1 | locus YGR135W, strain pre9, stronger effect = lower value 1.04 | locus YGR229C, strain SMI1, stronger effect = lower value 0.95 | locus YGR252W, strain gcn5, stronger effect = lower value 0.965 | locus YHR013C, strain ard1, stronger effect = lower value 1.01 | locus YHR027C, strain rpn1, stronger effect = lower value 0.986 | locus YHR030C, strain SLT2, stronger effect = lower value 0.966 | locus YHR079C, strain IRE1 (second series), stronger effect = lower value 0.99 | locus YHR079C, strain IRE1, stronger effect = lower value 0.936 | locus YHR094C, strain hxt1, stronger effect = lower value 0.978 | locus YHR129C, strain ARP1, stronger effect = lower value 0.987 | locus YHR142W, strain chs7, stronger effect = lower value 1.01 | locus YHR200W, strain rpn10, stronger effect = lower value 0.976 | locus YIL066C, strain RNR3, stronger effect = lower value 0.94 | locus YIL073C, strain SPO22, stronger effect = lower value 0.928 | locus YIL125W, strain kgd1, stronger effect = lower value 0.985 | locus YIR030C, strain dcg1, stronger effect = lower value 0.992 | locus YJL092W, strain hpr5, stronger effect = lower value 0.999 | locus YJL095W, strain BCK1 (second series), stronger effect = lower value 1 | locus YJL095W, strain BCK1, stronger effect = lower value 1.01 and 0.956 | locus YJL115W, strain asf1, stronger effect = lower value 0.997 | locus YJL129C, strain trk1, stronger effect = lower value 0.991 | locus YJL134W, strain LCB3, stronger effect = lower value 0.98 | locus YJL154C, strain vps35, stronger effect = lower value 0.992 | locus YJL164C, strain tpk1, stronger effect = lower value 1 | locus YJL166W, strain qcr8, stronger effect = lower value 1.01 | locus YJL168C, strain set2, stronger effect = lower value 0.998 | locus YJL187C, strain SWE1 (second series), stronger effect = lower value 1 | locus YJL187C, strain SWE1, stronger effect = lower value 1.02 | locus YJR043C, strain POL32, stronger effect = lower value 0.937
